Source: PubChem BioAssay (National Center for Advancing Translational Sciences (NCATS))
In the library only some 7.9% were active in any assay of this set; here they are far more common.
HCV inh: qHTS Assay for Inhibitors of Hepatitis C Virus (HCV) | Huh7.5.1 HCVcc-Cre infection, luciferase reporter, 44 h | Potency, µM (highest dose often 41.8 µM), inactives show at the top dose activity change, negative = inhibition, hits mostly inhibitors | 3.4% of 340,000 active | AID 651820, 2012; active = well fitted inhibition curve with a large enough effect; inconclusive = small, poorly fitted or top-dose-only effect, or another doubt; inactive = no such curve, though single readings can be large or run the other way; also: potency is read from the fitted curve at half-maximal effect
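Luciferase read-out (15 sec integration) after a 15 min room-temperature substrate step quantifies HCVcc-Cre infection. Cells, 1,000 per well, had compound added 4 h post-plating, then virus at ~0.5 moi, and were cultured 44 h.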
LASV entry inh: qHTS for Inhibitors of binding or entry into cells for Lassa Virus | Lassa virus pseudotype entry inhibition, cell reporter | Potency, µM (highest dose often 37.9 µM), for the others: top-dose activity change, negative = inhibition, actives largely listed as inhibitors | 1.2% of 300,000 active; calls by dose curve; tested in HEK293 cells; also: potency is read from the fitted curve at half-maximal effect; nearly all actives have a fitted effect of over 50% in size
Marburg entry inh: qHTS for inhibitors of binding or entry into cells for Marburg Virus. Marburg virus pseudotyped entry inhibition, cell reporter. Potency, µM (titrated, usually from 37.8 µM), inactives show top-dose activity change, negative = inhibition, actives largely listed as inhibitors. 1.8% of 300,000 active; calls by dose curve; tested in HEK293 cells; also: potency is read from the fitted curve at half-maximal effect
FMDV antiviral: High Throughput Screening for Foot and Mouth Disease Virus Antivirals. AID 1159524, 2015. Potency, µM (highest dose often 57.9 µM), for inactives: at the highest dose activity change, negative = inhibition, hits mostly inhibitors. 1.2% of 410,000 active. FMDV antiviral cell-based qHTS; calls by dose curve; tested in HEK293T cells; also: read-out not given here; potency is read from the fitted curve at half-maximal effect; nearly all actives have a fitted effect of over 45% in size
HCMV inh: qHTS Assay for inhibitors of the human cytomegalovirus (HCMV); activity change, negative = inhibition, % at 57.5 µM; AID 1259415, 2018; HFF cells, HCMV-luciferase reporter, 72 h; active compounds read low; 4.5% of 410,000 active; in the data active = activity change below about -60%; inconclusive = no clear call, values can overlap the other calls; inactive = above about -39%
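Inhibition of viral replication was scored as loss of reporter luminescence in HFFs infected with HCMV-luciferase (MOI 1 PFU/cell) for 72 h; compounds tested at 2 doses, normalized to buffer and Salinomycin controls.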
The depositor's hits bear a star; u = inconclusive; x = no result shown; ! = not confirmed by another sample; [ ] = remark or other dose. % is scaled to controls: 0 for no effect and ±100 for the full control effect.

SMILES	HCV inh	LASV entry inh	Marburg entry inh	FMDV antiviral	HCMV inh
O=C(/C(=C/c1ccccc1)n1cncn1)c1ccc(Cl)cc1Cl	18%	14%	-5%	-21%	27
Cc1ccc(NC(=O)c2oc3ccc4c(c3c2C)C(=O)CC(C)(C)O4)c(C)c1	x	u	x	25%	41
COc1ccccc1N1CCN(C(=O)CCn2nc(C)c(S(=O)(=O)N3CCCC3)c2C)CC1	x	15%[46.1 µM]	x	-23%	7
COC(=O)[C@H](CO)N1C(=O)[C@@H]2[C@@H](C1=O)[C@H]1C=C[C@@H]2C1	x	4%[46.1 µM]	x	x	x
COC(=O)[C@H](COC(C)(C)C)NC(=O)O[C@@H]1C(=O)c2ccc(OC)cc2O[C@H]1c1cccc(C(F)(F)F)c1	x	x	-1%[14.2 µM]	x	x
CC(=O)c1c(C)[nH]c(C(=O)OCc2ccc([N+](=O)[O-])cc2)c1C	5.6µM*	2%[46.1 µM]	-4%[46.1 µM]	8%	-15
CCN(CC)c1ccc(C(=O)Nc2ccc3nc(N(CC)CC)cc(C)c3c2)cc1	x	u	11µM*	-27%	-67*
CC(=O)N1CCN(S(=O)(=O)c2cccc(C(=O)Nc3ccccc3N3CCCCC3)c2)CC1	u	4%	-10%	-13%	-34
Cc1ccc(S(=O)(=O)N2CCC(C(=O)NC3CCCC3)CC2)cc1Cl	-4%	3%	u	-23%	20
O=C(NCCc1ccccc1)C(c1cccs1)N(C(=O)c1csnn1)C1CC1 (configuration not stated)	13%	6%	0%	-8%	5
O=C1NC(=Nc2ccccc2)SC1Cc1cccc(Cl)c1Cl (configuration not stated)	1%	u	21%	-12%	-27
COc1ccc(-c2csc(NC(=O)c3ccc(OCC(=O)N4CCOCC4)c(OC)c3)n2)cc1OC	u	u	11µM*	14µM*	-82*
CC(=O)N1CCc2cc(CNS(=O)(=O)c3ccccc3C(F)(F)F)ccc21	x	-1%[46.1 µM]	x	16%	-93*
O=C(CNc1cccc([N+](=O)[O-])c1)N/N=C/c1ccc(F)cc1	-5%	-6%[46.1 µM]	u	-3%	-63*
COc1ccc(C(=O)C(Nc2ccccc2)C(=O)Nc2ccc3ccccc3c2)cc1 (configuration not stated)	x	x	x	x	51
O=C(CCCN1CCC(O)(c2ccc(Br)cc2)CC1)c1ccc(F)cc1	u	x	x	-19%	39
CCOC(=O)c1cccc(Nc2nc(-c3cccnc3)nc3ccccc23)c1	u	u	u	28µM*	-21
COc1cc(/C=C2\CCc3ccccc3C2=O)cc(OC)c1OC	u	u	u	-27%	-74*
COc1cc(O)c(C(CC(=O)N2CCOCC2)c2ccc3c(c2)OCO3)c(OC)c1 (configuration not stated)	11µM*	x	x	-8%	u
Cc1nn(Cc2ccc(C(=O)Nc3ccccc3F)cc2)c(C)c1Cl	-11%	x	x	4%	-62*
Cc1cc(C(=O)N/N=C/c2c(C)nn(-c3ccccc3)c2C)n[nH]1	-10%	-17%[46.1 µM]	5%[46.1 µM]	7%	13
COc1ccc(Cl)cc1-c1cc2c(c(OC)c1)OCCN(Cc1cccn1-c1nccs1)C2	x	x	x	1%	x
CCN1C(=O)/C(=C/c2ccc(N(CC)CC)cc2OC)C(=O)NC1=S	-6%	x	x	35µM*	-39
CCN(C(=O)C1CCCN(c2ncnc3c2nc2n3CCCCC2)C1)c1cccc(Cl)c1 (configuration not stated)	-6%	u	x	u	-87*!
O=CNC1(c2ccccc2)CCCCC1	24%	6%	2%	-14%	5
SMILES	HCV inh	LASV entry inh	Marburg entry inh	FMDV antiviral	HCMV inh
O=C(Nc1cccc(-c2nc3ccccc3o2)c1)c1cccc2c(Cl)cccc12	x	-15%[46.1 µM]	8%[46.1 µM]	-8%	26
Cc1nnsc1S(=O)c1ccc(Br)cc1 (configuration not stated)	-16%	x	x	0%	-63*
CC[C@@]1(C(=O)OC)N[C@H](CN(C)C(=O)Nc2ccc(C(F)(F)F)cc2)[C@@H]2C(=O)N(Cc3ccccc3)C(=O)[C@@H]21	7%	x	x	-16%	-12
COc1ccccc1C=C1CCc2ccccc2C1=O	x	x	x	-35%	15
Cc1ccc(C)c(N2CCN(C(=O)CCn3c(=O)c4cccn4c4cccnc43)CC2)c1	x	-12%[46.1 µM]	x	u	-11
COc1ccc(C=C(C(C)=O)C(=O)c2ccccc2)cc1	x	x	x	u	-21
COc1ccc(C(=O)COC(=O)COc2cc(C)cc(C)c2)cc1	x	15%	12%	-9%	18
Cc1ccc(C)c(OCC(=O)Nc2nc3ccc([N+](=O)[O-])cc3s2)c1C	11µM*	-1%	0%	0%	-65*
CCOc1ccc(CN(CC)C(=O)Cc2c[nH]c3ccccc23)cc1OC	-3%	u	u	-11%	12
CCN1CCN(CCCNC(=O)CN2C(=O)c3cccnc3Oc3ccc(Cl)cc32)CC1	20%	26%[46.1 µM]	1%[46.1 µM]	-9%	u
COc1cc2c(c(OC)c1OC)-c1ccc(C(=O)O)cc1[C@@H](NC(C)=O)CC2	x	x	x	-3%	-16
O=C(Nc1cccc(C(F)(F)F)c1)c1cnn(-c2cccc(F)c2)c1C1CCNCC1	x	38%[46.1 µM]	x	-18%	-77*
CCOCCCNC(=O)C(c1ccc(Cl)cc1)N(Cc1cccs1)C(=O)c1ccc(NC(C)=O)cc1 (configuration not stated)	x	u	10µM*	0%	-27
Cc1cc(C(=O)CSc2nc(N)cc(N)n2)c(C)n1CCc1ccc(F)cc1	u	u	u	25µM*	u
CC1CC1C(=O)OCc1cc(=O)n2cc(Br)ccc2n1 (configuration not stated)	12%	u	-1%	-12%	-83*
O=C(NNc1ccc([N+](=O)[O-])cc1[N+](=O)[O-])c1ccco1	-15%	u	u	20µM*	x
COc1cccc(OCCCOc2ccc([N+](=O)[O-])cc2Cl)c1	-2%	14%	1%	-4%	1
CCC1CSC(Nc2ccc(C(=O)/C=C/c3ccc(OC)c(OC)c3)cc2)=N1 (configuration not stated)	u	23µM*	u	25µM*	-101*
Cc1cccc(N2CCN(C(=O)c3c(Cl)cnn3C)CC2)c1C	u	11µM*	u	u	27
COc1cccc(N2C(=O)/C(=C/c3ccc(C)o3)C(=O)NC2=S)c1	17%	x	x	18µM*	29
COc1ccc(S(=O)(=O)N2CCN(Cc3cc(=O)n4ccccc4n3)CC2)cc1	12%	x	x	-6%	-1
O=C(Nc1cc(S(=O)(=O)N2CCOCC2)ccc1N1CCCC1)C1CC1	-1%	2%[46.1 µM]	16%[46.1 µM]	-5%	-4
O=c1c2c(nc3c(-c4ccc(Cl)cc4)c[nH]n13)CCC2	u	u	u	-15%	-77*
